HSV augment = HSV replication enhancement; HSV replication augmentation in cells, fold increase; maximum fold increase; hit rate 0.005% among 220,000; AID 1956; in the data active means maximum fold increase above about 1.5; tested in PC3 cells
Ins promoter up = MIN6 insulin promoter up-regulation; MIN6 insulin promoter-GFP reporter, high-content imaging; active compounds read high; z-score at 5 µM; hit rate 0.3% among 190,000; AID 1625;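 active means z-score above 3 at 5 µM with at least 500 cells counted in the well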
TbHK1 inh = blocks Trypanosoma brucei hexokinase 1 activity; hit rate 0.11% among 220,000; AID 1430; recombinant TbHK1, G6PDH-coupled NADH A340; inhibition, % at 10 µM;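 active means inhibition of 50% or more in the single-dose primary screen; inactive means inhibition below 50%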
ROMK mod = human ROMK K+ channel modulation, primary screen. P48048. Tet-inducible ROMK, thallium flux fluorescence; actives lie on both sides. B-score at 10 µM. hit rate 2% among 130,000. AID 1918;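 active means signal ratio slope over the read window, or its plate-corrected B-score, at least 3 SD from the plate mean, either direction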;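 further: B-score of the F/F0 ratio slope over 7 to 12 s after thallium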
Target sequence (P48048 whole entry, looked up): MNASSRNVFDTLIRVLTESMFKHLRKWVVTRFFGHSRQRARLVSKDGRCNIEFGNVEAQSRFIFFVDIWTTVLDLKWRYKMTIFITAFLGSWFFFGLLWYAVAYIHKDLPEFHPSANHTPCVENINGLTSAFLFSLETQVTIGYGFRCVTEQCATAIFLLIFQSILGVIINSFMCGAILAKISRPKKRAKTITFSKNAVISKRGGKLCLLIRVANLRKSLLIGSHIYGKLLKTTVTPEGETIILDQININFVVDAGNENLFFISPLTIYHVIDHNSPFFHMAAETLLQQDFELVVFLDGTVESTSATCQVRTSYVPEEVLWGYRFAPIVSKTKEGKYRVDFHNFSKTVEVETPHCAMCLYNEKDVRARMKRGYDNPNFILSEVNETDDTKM
INS promoter inh = TRM-6 insulin promoter activity inhibition; hit rate 0.9% among 130,000; AID 1273; inhibition, % at 2 µM; TRM-6 cells (human fetal islet line), insulin promoter-eGFP reporter, imaging; reporter expression induced with tamoxifen;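 active means inhibition above the mean plus 3 SD, with well images judged a real hit on visual review, cut at about 60% in these data, passing the limit was not always enough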
The depositor's hits bear a star; i = inactive; ? = inconclusive; / = no result given. The sample as a whole holds a higher share of hits than the screen did.

SMILES	HSV augment	Ins promoter up	TbHK1 inh	ROMK mod	INS promoter inh
CC1CCN(CCC(=O)N/N=C/c2ccc([N+](=O)[O-])cc2)CC1	i	/	-34.0	-0.22	/
COc1ccc(CCN2C(=O)CCC2(C)C(=O)NC2CCCC2)cc1OC (stereo not given)	i	-0.3	0.5	-0.402	/
N#Cc1cc(Sc2ccccn2)c([N+](=O)[O-])cc1C#N	?	1.41	-9.9	0.0687	-82.3
CCCCCCCCOC(=O)C[N+](C)(C)C/C=C(/C)Cl	i	-0.18	8.1	-1.8	-40.0
CCNC(=O)NC(=O)COC(=O)CCCc1nc2ccccc2s1	i	0.13	10.5	0.114	/
CN1CCN(c2ccccc2NC(=O)c2ccc(N3CCCCC3)c([N+](=O)[O-])c2)CC1	i	-1.69	-10.5	-2.25	/
COc1ccc(C(C)=O)cc1CSc1nnc(SCc2cc(C(C)=O)ccc2OC)s1	i	-0.64	-28.2	/	/
COc1ccc(C(C(=O)Nc2ccc(C(C)C)cc2)N(C)C(=O)c2ccc(=O)[nH]c2)cc1 (stereo not given)	i	-0.37	-4.3	-0.336	/
Oc1ccc(Cl)cc1C1=Nc2ccccc2N=C(c2ccco2)C1	i	4.34*	-20.4	-0.911	-311.1
N#Cc1cc2cc3c(cc2nc1SCC(=O)OC1CCCCC1)OCO3	i	-0.25	-1.2	/	32.4
CNC(=O)Nc1cccc(C(F)(F)F)c1	i	0.54	-11.3	-0.345	81.2*
CC(C)NC(=O)NC(=O)COC(=O)c1cccc(S(=O)(=O)N2CCCCC2)c1	i	4.62*	1.1	-0.0286	0.0
CC(C)SC1=NC(C)(C)C=C(/C=C/c2c(Cl)cccc2Cl)N1	i	0.6	-6.7	-0.856	-29.0
c1ccc2c(c1)[nH]c1c(N3CCSCC3)ncnc12	/	/	-35.2	-1.5	93.5*
N#C/C(=N\Nc1cccc([N+](=O)[O-])c1)C(=O)c1ccc(Br)cc1	i	-1.41	-8.3	3.11*	/
COc1ccc(-n2c(C)c(C(C)=O)c(C(C)=O)c2C)cc1OC	i	-0.45	12.5	0.23	71.4*
O=C(CN1CCC(NC(=O)Cc2ccccc2)CC1)Nc1ccccc1Br	i	-0.03	10.1	0.336	/
O=C1NC(=S)S/C1=C\c1coc2ccccc2c1=O	i	-1.1	-17.0	-4.63*	23.1
COc1ccc(CCNC(=O)CSc2nnc(Cc3cccn3C)n2C)cc1OC	i	/	-4.8	1.85	21.4
N#CCSc1ccc(-c2nc3ccccc3[nH]2)cn1	i	/	-23.8	-1	89.7*
CCCCNc1n[n+](C)c(-c2cccc(C)c2)s1	i	-0.31	-5.7	/	/
COc1ccccc1C(=O)Nc1c(C)n(C)n(-c2ccccc2)c1=O	i	-0.23	8.1	/	/
S=c1nc(-c2ccccc2)[nH]c2ccccc12	i	-0.45	-10.5	7.33*	/
O=C1CN(C(=S)NC(=O)c2ccc(-c3ccccc3)cc2)CCN1	i	-0.59	1.0	1.12	/
CN(C)C(C)(C)C#CCC(c1ccccc1)c1ccccc1	i	0.21	12.9	-1.74	/
SMILES	HSV augment	Ins promoter up	TbHK1 inh	ROMK mod	INS promoter inh
CCCCC(=O)NC1(C(F)(F)F)NC(=O)N(C)C1=O (stereo not given)	i	-1.32	-0.8	/	/
CCOc1ccccc1N(CC(=O)Nc1ccc2c(c1)OCCO2)S(C)(=O)=O	i	-1.27	4.2	/	81.8*
Oc1c(C=C2N=c3ccccc3=N2)sc(=S)n1-c1ccccc1	i	-0.2	-5.3	0.233	/
O=C1OC(c2ccccc2)/C(=C(/O)c2ccc(Cl)cc2)C1=O (stereo not given)	i	/	-29.4	-0.701	75.0*
Nc1ccccc1-c1nc2ccccc2[nH]1	i	-0.67	-17.5	-0.828	93.8*
O=C(CSCC(=O)N1CCN(c2ccccc2)CC1)Nc1nc(-c2ccc(Cl)s2)cs1	i	0.15	-7.0	/	/
CC(=O)c1ccc(NC2OC(CO)C(O)C(O)C2O)cc1 (stereo not given)	i	-0.9	-7.1	1.27	-3.0
O=C(Nc1nnc(-c2ccccc2)o1)c1cc(Cl)sc1Cl	i	0.43	13.5	2.35*	3.6
CCC1C/C(=C\c2cccnc2)C(=O)/C(=C/c2cccnc2)C1 (stereo not given)	i	-0.17	-19.6	-4.29*	63.0
CCCC(=O)n1nc(-c2ccc(Cl)cc2)nc1SC	/	/	1.7	/	75.0*
CC1CCC(C(C)C)C(OC(=O)COC(=O)c2ccc(N)cc2)C1 (stereo not given)	i	-0.46	-2.9	/	/
COc1cc2c(cc1OC)/C(=C/c1ccc(Br)cc1)C(=O)OC2	i	-0.13	-12.6	-0.155	71.4*
c1coc(-c2nn3c(-c4ccco4)nnc3s2)c1	/	-0.61	-6.7	-0.322	/
CC(=O)Nc1ccc(S(=O)(=O)N2c3ccccc3NC(=O)CC2C)c(Cl)c1 (stereo not given)	i	-0.88	-12.3	-0.686	/
O=C1OCC2OC(O)C(O)C(O)C2OC(=O)c2cc(O)c(O)c(O)c2-c2c(O)c(O)c3oc(=O)c4c(c(O)c(O)c5oc(=O)c2c3c54)-c2c1cc(O)c(O)c2O (stereo not given)	i	-0.19	53.9*	/	/
COc1ccc(/C=C2\Cc3ccccc3C2=O)cc1OC	i	-0.01	-37.2	/	/
C/C(=N\Nc1nc2ccccc2[nH]1)c1ccc(N2CCOCC2)cc1	i	0.38	-34.8	0.497	75.0*
CCOc1ccc(-n2ccnc2SCC(=O)Nc2nnc(CC)s2)cc1	i	-0.58	-1.3	/	81.8*
CC(C)(C)SCCNS(=O)(=O)c1ccc(C#N)cc1	i	-0.95	41.6	0.092	/
COc1ccc(C(=O)Nc2cc(C)on2)cc1S(=O)(=O)N1CC(c2ccccc2)CC1=O (stereo not given)	i	/	2.0	0.482	15.0
CC(=O)Nc1ccc(S(=O)(=O)NC2(C(F)(F)F)C(=O)Nc3c2c(=O)[nH]c(=O)n3Cc2cccnc2)cc1 (stereo not given)	i	0.48	-20.3	-0.454	/
O=Nc1c(O)n(Cc2ccccc2)c2ccccc12	i	0.08	4.5	/	/
C/C(=N\NC(=O)Cn1cc([N+](=O)[O-])cn1)c1ccco1	i	-0.33	-2.4	/	/
Cc1ccc(-c2nnn(CC(=O)N(C)C3CCCCC3)n2)o1	i	-0.13	0.1	-0.678	73.7*
COc1ccc(-c2cc(C(=O)NCc3cccs3)no2)cc1	i	0.44	-37.9	0.785	/
SMILES	HSV augment	Ins promoter up	TbHK1 inh	ROMK mod	INS promoter inh
CC(=O)C1=NN(c2ccccc2)C(c2cccs2)N1c1ccccc1 (stereo not given)	1.53*	-0.65	-2.2	-1.17	22.9
CC(=O)Nc1ccc(Nc2cc(C)nc3c(-c4ccc(Cl)cc4)cnn23)cc1	i	/	-11.1	/	79.6*
COC(=O)Nc1ccc(S(=O)(=O)N2CCC(C(=O)N3CCCC(C)C3)CC2)cc1 (stereo not given)	i	0.16	-6.5	-0.464	/
O=C(NCc1ccc2c(c1)OCO2)c1ccc(CN2CCOCC2)cc1	i	0.6	1.4	/	89.0*
Cc1cccc(CSCCNC(=O)c2ccc(CN3CCOCC3)cc2)c1	i	0.12	5.7	-1.45	71.4*
O=C(OCCCCN1C(=O)c2ccccc2C1=O)c1ccc(Br)o1	i	-0.38	-2.2	/	78.6*
CCC(=O)Nc1cc(C)c(NC(=O)C23CC4CC(CC(C4)C2)C3)cn1	i	/	3.2	-0.209	75.7*
C(=N\Nc1ncnc2ccccc12)/c1ccccc1	i	-0.95	-36.6	0.0327	77.8*
CN(C)C(=O)C1C2NC(=S)N(c3cccc(Cl)c3)C1(C)Oc1ccc(Cl)cc12 (stereo not given)	i	3.51*	-7.4	-2.07	-6.7

From PubChem
